According to ChEMBL document CHEMBL4513216, “Probing the Open Global Health Chemical Diversity Library for Multistage-Active Starting Points for Next-Generation Antimalarials” (ACS Infect Dis, 2020):
Screen size: about 65,000 compounds; about 2,100 (3.2%) showed an effect of 50% or more. The median lay at about -52%. The full list was thinned out, with strong results kept by preference.

The molecules below were run on Plasmodium falciparum (assay: Screen against P. falciparum Asexual Blood Stage (ABS), at 5uM). Details: tested at 5 uM.
Assay type: functional, Dd2

SMILES | INHIBITION
Cc1ccc(CN2CC[C@@H](O)[C@@H]2Cc2ccccc2)o1 | 51.6%
CN(C(=O)C1CCN(Cc2cnc3ccccn23)CC1)c1ccccc1 | 10%
CN(CC(F)(F)F)C(=O)CNC(=O)N1CCCC(N(C)C)C1 (stereo unspecified) | -126%
CC(O)CN1CCC(CNCc2ccccc2Cl)CC1 (stereo unspecified) | 44.5%
Cc1nc(Nc2nccs2)cc(C2CN(C(C)C)C2)n1 | 59.7%
OC(CNc1ncnc2c1CCNCC2)C(F)(F)F (stereo unspecified) | -178%
O=C(COc1ccc2c(c1)CCC2)NS(=O)(=O)c1cccnc1 | 51.8%
Cn1cccc1C(=O)N1CCn2cc(CN3CCCC3)nc2C1 | -26.2%
COc1cccc(-c2noc(C3CCN(Cc4ccccc4F)C3)n2)c1 (stereo unspecified) | -118%
c1ccc(CN2CCC(NCCc3ccc4c(c3)CCO4)CC2)nc1 | 36%
COc1ccc(C2Nc3cc(Cl)ccc3C3=NCCN32)cc1OC (stereo unspecified) | 72.2%
O=C(C1CCCC1)N1CCC(C2CCN(Cc3ccc(Cl)cc3)C2)CC1 (stereo unspecified) | 64.3%
O=C(NCCNC1CCCC1)c1cccs1 | -54.1%
Cc1cnc(C)c(Oc2ccc(Cl)c(CN3CCCC3)c2Cl)n1 | -31.4%
CC(=O)c1ccc(NC(=O)c2ccc3c(c2)C2(CCCCC2)CN3)cc1 | 20.8%
Cc1ccc(N2CC[C@H]3CO[C@H](CN(C)Cc4ccco4)[C@H]3C2)nn1 | -35.9%
N#CCCN(C(=O)CN1CCCC1c1cccs1)c1ccccc1F (stereo unspecified) | 40%
CC(=O)N1CCN(C(=O)Nc2ccccc2)CC2(CC(=O)N(C)C2)C1 (stereo unspecified) | 13.6%
CN(C)CCN(C)S(=O)(=O)Cc1ccc(Br)cc1 | 63.7%
CCOC1COC2(CCN(c3ccccn3)CC2)C1 (stereo unspecified) | -0.961%
CCNC(=O)NC(=O)C(C)N(C)CCOc1ccccc1C (stereo unspecified) | -80.5%
O=C(c1cc(Cl)cc2cccnc12)N1CCN(CCO)CC1 | 30.3%
CC(C)(C)c1cc(C(=O)NCCN2CCCS2(=O)=O)[nH]n1 | 34.4%

SMILES | INHIBITION
O=C(NCc1cc[nH]n1)NCC(c1ccccc1)N1CCOCC1 (stereo unspecified) | -82.7%
O=C(CCCNC(=O)c1cnccn1)Nc1ncc[nH]1 | -63.2%
CCn1ncc2c1CCCC2NCc1cccc2c1OCCCO2 (stereo unspecified) | -15.3%
O=C1[C@@H]2CC[C@@H](CN(c3ncnc4ccsc34)C2)N1CC1CC1 | -85.4%
Cc1cc(NCCN2CCNC2=O)nc2cc3c(cc12)CCC3 | -14.4%
COc1cc(CNCc2ccnc(N3CCOCC3)c2)cc(OC)c1 | -50.4%
CCC1=NC2(CCC(C(=O)Nc3ccc(C)nc3)CC2)C(=O)N1C (stereo unspecified) | -28.2%
CN1CCN(C[C@@H]2CN(C(=O)c3ccccc3C#N)C[C@@H]2CO)CC1 | -106%
CN1CCN(C(=O)CCn2nnc3ccccc32)CC(C(N)=O)C1 (stereo unspecified) | -71.9%
O=C(Cn1ccnc1)N1C[C@@H]2CC[C@H](Oc3ccccc3Cl)[C@@H]2C1 | -43.2%
CO[C@H]1CCN(Cc2ccoc2)C[C@@H]1Cc1ccccc1 | 67.3%
CN(C)c1ccnc(N2CCC(NCCOc3ccccc3)CC2)n1 | 61.5%
CC(=O)N1CCO[C@@H]2CN(S(=O)(=O)c3ccccc3F)C[C@@H]2C1 | -67.6%
CCCc1nc(C[S+]([O-])Cc2cn3cccc(C)c3n2)no1 (stereo unspecified) | -22%
CC1CCCN(CCCNC(=O)c2ccc(N(C)S(C)(=O)=O)cc2Cl)C1 (stereo unspecified) | -129%
CN(C)CC(C)(C)Cn1cnc(-c2ccccc2)c1-c1ccncc1 | 1.44%
Cc1ccc(CN2CC[C@H]3CO[C@H](CN(C)Cc4ccco4)[C@H]3C2)s1 | 58.7%
Cc1cccnc1CNC[C@H]1Cn2cc(-c3ccccc3)nc2CO1 | 30.8%
CC(C)N(Cc1ccc(C(=O)O)o1)C(C)C | -21.6%
c1ccc(Cc2noc(CN3CCc4cncnc4C3)n2)cc1 | -48.8%
CNS(=O)(=O)c1cccc(C(C)NCc2cccc(OC)c2)c1 (stereo unspecified) | 3.75%
CN1CCN(S(=O)(=O)c2cccc(F)c2)c2cnccc21 | 13.2%
COc1cccc(CCC(=O)N2CCCCC2Cn2cccn2)c1 (stereo unspecified) | -136%

SMILES | INHIBITION
Fc1ccc(CN2CCCC2Cn2cncn2)c2ncccc12 (stereo unspecified) | 13.9%
COc1ccc(-n2ccc(C(=O)NCCN3CCCC(C)C3)n2)cc1 (stereo unspecified) | 7.72%
O=C(c1ccco1)N1CCC12CCN(c1ncc(F)cn1)CC2 | -79.7%
CC1CCCN1Cc1cccc(C(=O)Nc2ccc3c(c2)CCC3=O)c1 (stereo unspecified) | 30.1%
CCN1CC(C)(C)CN(C(=O)CCc2ccccc2)CC1=O | -37%
COc1cccc(CN2C[C@@H]3COC[C@]3(COc3cccnc3)C2)c1 | 16.9%
COCC(=O)NCC1CCCN(Cc2cc3ccccc3[nH]2)C1 (stereo unspecified) | -18.1%
CN(CCCc1cc(-c2ccc(F)cc2)n(C)n1)CC(=O)NC(N)=O | -152%
CC(=O)N1CCCC(c2nc(N(C)C)ncc2-c2cccc(F)c2)C1 (stereo unspecified) | -1.35%
Cc1cnn(CCNCc2ccccc2OCc2ccccn2)c1 | 67%
O=C(NCC1CC1)[C@@H]1CCO[C@@H]2CCN(Cc3ccc(F)cc3)C[C@H]21 | 22.5%
CCS(=O)(=O)c1ncc(CN(C)C)n1Cc1ccccc1 | -37.3%
COC[C@H]1CCC[C@]12CN(CCc1ccccc1)CCO2 | -30.9%
COc1c(CNC2CCCOc3ccc(F)cc32)c(C(C)C)nn1C (stereo unspecified) | 38.8%
CN(CCNC(=O)Nc1ccn(C)n1)Cc1ccc(F)cc1 | -27.6%
CCn1ccnc1CN(C)c1cc(C2CCCNC2)nc(C)n1 (stereo unspecified) | -33.9%
COc1ccccc1C(=O)Nc1ccc(OC2CCN(C)CC2)cc1 | 64.2%
CC(CNC(=O)c1cccnc1)Oc1ccc(F)cc1 (stereo unspecified) | -61.4%
CN(C)C(=O)N1CCC(C2C(=O)Nc3ccccc32)CC1 (stereo unspecified) | 60%
C[C@@H]1CN(CCOCc2ccccc2)CC[C@@]1(O)C1CCC1 | 54.7%
CCOc1ncccc1CNC(=O)c1c(C)oc(C)c1C | 58.4%
CN(C)CC(=O)N1CCCCC1c1nc(N)ncc1-c1ccccc1 (stereo unspecified) | 50.9%
Cn1cnnc1CNC(=O)C1CCCN(Cc2cccc(F)c2)C1 (stereo unspecified) | -141%

SMILES | INHIBITION
N#Cc1cccnc1N1CCC(Nc2ccccc2)C1 (stereo unspecified) | -76.7%
CC(C1CCN(Cc2ccc(OC(F)F)cc2)CC1)N1CCOCC1 (stereo unspecified) | -26.3%
CN(C)C(=O)NCc1ncn2c1CN(Cc1cccs1)CCC2 | -61.4%
O=S(=O)(NCC1(O)CCOc2ccccc21)c1ccc(Cl)s1 (stereo unspecified) | -88.4%
Cc1cc(N2CCCN(c3ccnc(C)c3)CC2)ccn1 | -86.7%
O=C(Cc1ccccc1)N1CCC(c2nnc(-c3ccccn3)o2)CC1 | 2.71%
CCOc1ccnc(N2CCCN(c3nc(CC)ns3)CC2)n1 | -63.7%
Cc1ccc(-n2ncc(C(=O)NC3CCCCC3)c2N)cc1 | -125%
CN(C)CC(=O)N1CC2(CCN(C(=O)Nc3ccccc3)C2)C1 | 50%
Clc1ccc2cccnc2c1CN1CCCC1Cn1cncn1 (stereo unspecified) | 53.7%
Cc1nc(C2CCCN2CCCn2c(=O)oc3ccccc32)no1 (stereo unspecified) | -44.1%
CCc1cccc(N2CCC(NC(=O)c3ccoc3C)CC2)c1 | -16.9%
CC(C)c1cc(C(=O)NCCCN(C)C)nc(N2CCCC2)n1 | 52.7%
COc1cccc(CN2CCCCCC2c2cccs2)c1O (stereo unspecified) | 3.59%
Cc1cnn(CCNCc2c(C)nn(Cc3ccccc3)c2C)c1 | 34.2%
O=C(Nc1cccc2c1CCCC2)c1cccnc1N1CCCNCC1 | 53.6%
COCCN1CCCC12CCN(Cc1cncn1C)CC2 | -12.2%
OC1(CN2CCCC2)COCCN(c2cc(C(F)(F)F)ccn2)C1 (stereo unspecified) | -53.6%
COCC(=O)N1CCOC2(CCCN(c3cnccn3)C2)C1 (stereo unspecified) | -88.3%
CN(C)C1(CNC(=O)C2CCCN2Cc2ccc(F)cc2)CCOCC1 (stereo unspecified) | 68.7%
Cc1ccc2c(c1)C(NCc1ccccn1)CC2 (stereo unspecified) | 37.5%
O=C(CSCC1CC1)N1CCCN(c2ccc(F)cc2)CC1 | -42.8%
CN1CCCC(Cc2cncc(C(=O)N3CCOCC3)c2)C1 (stereo unspecified) | -133%

SMILES | INHIBITION
Clc1cccc(N2CCC(NCc3ncc[nH]3)C2)c1 (stereo unspecified) | 66.6%
CN(C)CC1CSCCCN1C(=O)Nc1ccc(C(C)(C)C)cc1 (stereo unspecified) | -12.2%
CNc1cccc(C2CCCN(Cc3ncc[nH]3)C2)n1 (stereo unspecified) | -20.8%
Cc1cc(-c2cnc(N3CCCC(C)C3)nc2C(C)C)on1 (stereo unspecified) | -127%
O=C(CC1CC1)N1C[C@H]2CN(CC3CC3)C(=O)[C@H]2C1 | -64.7%
CC(C)C(NCc1ccc(Cn2cncn2)cc1)c1ccccc1 (stereo unspecified) | 50.1%
Cc1ccc(CN(CCCn2ccnc2)Cc2c[nH]cn2)s1 | 21.2%
CC(C)N(C)Cc1cnc2n1CCN(C(=O)Cc1ccsc1)C2 | -45.1%
Cc1ccc(CCNC(=O)CC2COCCN2S(=O)(=O)N(C)C)s1 (stereo unspecified) | -49%
c1nc(NCc2cc3n(n2)CCN(C2CCCCC2)C3)c2nc[nH]c2n1 | -10.3%
Clc1ccc(CN2CCCC(Cn3cncn3)C2)c2ncccc12 (stereo unspecified) | 64.6%
CN(Cc1cccnc1N)Cc1cccc2ncccc12 | 15.1%
Cc1cc(C)c(CNC(=O)N(C)Cc2ccc3c(c2)OCO3)c(=O)[nH]1 | -71.6%
O=C(NCC1(Sc2ccccc2)CC1)c1ccc(=O)[nH]n1 | -22.5%
Cc1n[nH]cc1CNCc1ccnc(OCC(F)(F)F)c1 | -64.7%
O=C(CCC(=O)N1CCCC1c1cccs1)N1CCc2sccc2C1 (stereo unspecified) | -117%
CC(C)COCC1CN(Cc2ccc3c(c2)OCO3)Cc2ncn(C)c21 (stereo unspecified) | 38.7%
Cc1ccc(C(C)N(C)Cc2nc3c(cnn3C)c(=O)[nH]2)cc1 (stereo unspecified) | -137%
O=c1[nH][nH]c2cn(-c3ccc(Cl)cc3)c(=O)n12 | -27.8%
